Bioassay records from PubChem.
D2 PAM-1 = Beta-Arrestin HTS for Positive Allosteric Modulators of the Human D2 Dopamine Receptor: Potentiators | potentiation, % (test concentration not listed) | AID 624464, 2012 | DiscoveRx D2 beta-arrestin cells, luminescence, 90 min; 100% = 57 uM dopamine signal | actives 0.23% (n = 360,000) | D(2) dopamine receptor (Homo sapiens), P14416; in the data active = potentiation above about 50%; inconclusive = mostly about 30% to 49%
Target sequence (P14416 whole entry, looked up): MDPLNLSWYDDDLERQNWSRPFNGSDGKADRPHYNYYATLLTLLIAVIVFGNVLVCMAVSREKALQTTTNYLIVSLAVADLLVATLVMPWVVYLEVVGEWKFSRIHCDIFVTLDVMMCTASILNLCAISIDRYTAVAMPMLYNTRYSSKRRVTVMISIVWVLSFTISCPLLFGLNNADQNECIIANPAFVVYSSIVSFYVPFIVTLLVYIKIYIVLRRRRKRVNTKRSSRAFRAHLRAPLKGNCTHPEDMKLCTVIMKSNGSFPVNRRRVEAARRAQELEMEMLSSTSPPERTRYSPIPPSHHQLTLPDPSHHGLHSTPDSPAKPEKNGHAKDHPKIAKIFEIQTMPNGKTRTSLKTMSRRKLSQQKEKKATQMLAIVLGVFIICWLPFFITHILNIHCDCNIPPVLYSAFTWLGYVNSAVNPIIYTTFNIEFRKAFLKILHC
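PathHunter beta-arrestin assay in DiscoveRx D2 cells. Compounds were added with an EC20 of dopamine (50 nM final) for 90 min at 37 deg C. Luminescence was read 1 h after detection reagent, with 57 uM dopamine as the EC100 control.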
D2 ag-1 = Beta-Arrestin HTS for Positive Allosteric Modulators of the Human D2 Dopamine Receptor: Agonists; D(2) dopamine receptor (Homo sapiens), P14416; DiscoveRx PathHunter D2 beta-arrestin, luminescence, 90 min; 100% = 57 uM dopamine signal; activation, % (test concentration not listed); actives 0.084% (n = 360,000); AID 624465, 2012; in the data active = activation above about 40%; inconclusive = between about 15% and that limit
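DiscoveRx PathHunter D2 beta-arrestin cells (2,100/well) attached overnight, then compound-stimulated 90 min at 37 C in HBSS/10 mM HEPES/0.1% Tween-20 buffer; beta-galactosidase complementation read by luminescence after 1 h at ambient temperature. Dopamine 57 uM final (EC100) as control.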
D2 antagonist = HTS Assay for Allosteric Antagonists of the Human D2 Dopamine Receptor: Primary Screen for Antagonists; D(2) dopamine receptor (Homo sapiens), P14416; HEK293 TREx D2 cells, calcium flux, dopamine EC80; inhibition, % at 10 µM; actives 2% (n = 340,000); AID 485344, 2010; in the data active = inhibition above about 30%; inactive = below that, where a call was filed; also: 0% is about no effect
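Antagonism is scored as inhibition of an EC80 dopamine-evoked calcium signal in a force-coupled, tetracycline-inducible HEK293 T-REx D2 line, with compound present 180 s before agonist.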
D2 ag-2 = HTS Assay for Allosteric Agonists of the Human D2 Dopamine Receptor: Primary Screen for Agonists. HEK293 T-REx D2 cells, calcium flux agonist mode. activation, % at 2 µM. actives 0.53% (n = 340,000);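 active = activation over 3 SD above normal in the single-dose calcium agonist read, cut at about 30% in these data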; also: 0% is about no effect
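Agonism is scored from calcium flux in a force-coupled, inducible HEK293 cell line expressing D2, read kinetically for 180 s after compound addition against dopamine controls.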
D2 PAM-2 = HTS Assay for Positive Allosteric Modulators of the Human D2 Dopamine Receptor: Primary Screen for Potentiators | D(2) dopamine receptor (Homo sapiens), P14416 | HEK293 T-REx D2, calcium flux, EC20 dopamine potentiation | potentiation, % at 10 µM | actives 0.34% (n = 340,000) | AID 485347, 2010;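 active = potentiation over 3 SD above the plate norm, cut at about 30% in these data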; also: 0% is about no effect
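Cells plated with tetracycline inducer and held overnight at 30 C; calcium dye loaded 30–90 min at room temperature; baseline taken, compound added and read 180 s; EC20 dopamine then added and read 180 s.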
Active calls of the source: *; ? = inconclusive; nt = no result given. In the library only some 2.4% were active in any assay of this set; here they are far more common.

SMILES | D2 PAM-1 | D2 ag-1 | D2 antagonist | D2 ag-2 | D2 PAM-2
CC1=CC2=NC(=O)CC(C)(C(=O)N(CC(=O)NC(C)(C)C)C3CCCC3)N2C=C1 (stereo unspecified) | 3.0 | 0.1 | -1.8 | -1.0 | 4.0
O=c1c(=O)n(-c2cccc(Cl)c2)ccn1Cc1cccc(F)c1 | nt | nt | nt | 0.2 | 7.6
Cc1ccccc1Nc1nc(N)nc(COC(=O)CCS(=O)(=O)c2ccccc2)n1 | -4.3 | 1.3 | 31.7* | 2.4 | -13.1
CCN1C(=O)c2cccc3c(S(=O)(=O)N4CCC(C)CC4)ccc1c23 | 1.4 | -3.3 | 37.5* | -1.2 | -3.5
O=C(N/N=C\c1cn[nH]c1-c1ccccc1)c1ccc([N+](=O)[O-])cc1 | -15.7 | 3.3 | 57.8* | -1.3 | -22.6
Fc1cccc(-c2cc3nc4c(c(N5CCC6(CC5)OCCO6)n3n2)CCCC4)c1 | 1.1 | -4.5 | 4.7 | -2.0 | 32.2*
N/C(=N\OC(=O)c1ccc([N+](=O)[O-])cc1)c1cccnc1 | 28.6 | 8.9 | -2.6 | -0.3 | 4.7
Cc1ccccc1OCC(=O)OCC(=O)c1c[nH]c2ccccc12 | -0.9 | 6.4 | nt | nt | nt
O=C(NCCN1CCCC1)c1ccc2c(c1)N(Cc1ccc(F)cc1)C(=O)c1ccccc1S2=O (stereo unspecified) | -7.5 | -1.4 | -5.0 | 0.6 | 8.2
Cc1ccc(S(=O)(=O)/N=C2/C=C(C3C(=O)CC(C)(C)CC3=O)C(=O)c3ccccc32)cc1 | 110.1* | 10.5 | 5.8 | -0.4 | 0.5
COc1ccc(C(=O)N[C@H](C(=O)OCn2nnc3ccccc3c2=O)C(C)C)cc1 | -3.7 | -3.2 | -14.1 | 0.0 | 2.7
COCCNC(=O)CSCc1c(F)cccc1Cl | -7.8 | -0.5 | 2.0 | -2.1 | 2.0
O=C(CN(C(=O)c1csnn1)c1ccccc1F)NCc1ccc2c(c1)OCO2 | -12.8 | -3.2 | -41.7 | 0.2 | 0.8
COc1cc(OC)c(NC(=O)CCCn2nc(C)c3sc4ccccc4c3c2=O)cc1Cl | nt | nt | nt | 1.4 | -6.2
COC(=O)c1cc2c(=O)c3ccccc3oc2nc1/C=C/N(C)C | -1.1 | 6.5 | 8.2 | 39.8* | 12.8
O=C(COc1ccc(Cl)cc1Cl)NC(=O)N1CCCCC1 | -14.7 | 0.6 | 32.2* | -1.8 | -23.1
Cc1c(C(=O)NCc2cccs2)sc(=O)n1Cc1ccc(S(=O)(=O)N(C)C)cc1 | 0.9 | 10.5 | nt | nt | nt
Nc1cc2c(cc1[N+](=O)[O-])OCCO2 | -25.6 | -3.3 | 47.2* | 0.3 | -8.0
COc1ccc(C(=O)NCCSCc2cccc(Cl)c2)cc1OC | -8.4 | -5.5 | 32.0* | -0.2 | -1.3
COc1ccc(NC2=NC3(CCCCC3)N=C(N)N2)cc1 | -26.6 | -1.6 | -22.1 | -0.4 | 17.5
OC(COc1ccc2c(c1)CCC2)CN1CCN(c2ccccc2F)CC1 (stereo unspecified) | -30.2 | 14.8 | -20.5 | 0.7 | 8.1
COc1ccccc1N(CC(=O)NCCc1ccccc1)C(=O)CCC(=O)Nc1cc(C)ccn1 | -2.5 | -0.6 | 4.7 | -1.0 | -3.2
CC(=O)NC(CC(=O)OCc1ccc([N+](=O)[O-])cc1)c1ccccc1 (stereo unspecified) | -6.6 | -2.7 | -3.8 | -1.3 | 36.7*
Cc1cc(C)n(-c2nc3cc(Cl)c(Cl)cc3nc2Nc2c(C)cccc2C)n1 | nt | nt | nt | -0.6 | 8.9
COc1cc(Cl)cc2c1Sc1ccccc1/C2=C/CCN(C)C | -33.9 | -4.0 | 63.2* | -2.4 | -22.9
SMILES | D2 PAM-1 | D2 ag-1 | D2 antagonist | D2 ag-2 | D2 PAM-2
COc1cccc(C(=O)O/N=C(\N)c2ccncc2)c1 | 59.4* | 9.5 | 12.5 | -0.2 | -2.6
CCOC(=O)C1CCCN(Cc2nc(N)nc(Nc3ccccc3)n2)C1 (stereo unspecified) | -36.0 | -3.3 | 46.4* | 0.3 | -20.3
CCN(c1ccccc1C(=O)O)S(=O)(=O)c1cccc2nsnc12 | 1.0 | -1.2 | 30.6* | -0.5 | 13.8
O=C1C(=O)c2c(C(=O)c3ccccc3)coc2-c2ccccc21 | 70.9* | ? | 14.4 | -0.1 | 1.3
O=C(c1cccc(S(=O)(=O)N2CCN(c3ccc(F)cc3)CC2)c1)N1CCN(c2ccccc2O)CC1 | -1.6 | 5.4 | nt | nt | nt
CCCOc1ccc(C(=O)NNC(=S)NC(=O)CC)cc1 | -18.4 | -6.4 | 72.4* | 0.1 | -10.8
CCCN(CCC)C(=O)Cc1ccc(F)cc1 | -1.9 | -3.5 | 18.4 | -0.4 | 0.3
CN1CCN(C2=Nc3cc(F)ccc3Cc3ccccc32)CC1 | nt | nt | 32.9* | 1.0 | -26.2
COc1cccc(CCNC(=O)c2c(O)nc3c(C)cccn3c2=O)c1 | nt | nt | nt | -0.5 | -3.8
Cc1ccc(C(=O)O)cc1NC(=O)c1cccs1 | 10.3 | 0.9 | 43.8* | -0.3 | 4.5
O=C(N/N=C/c1cn[nH]c1-c1ccccc1)c1ccco1 | -4.3 | -0.1 | 3.6 | 1.2 | 13.3
CC(C)(C)C(=O)COC(=O)CCc1nc2ccccc2[nH]c1=O | 1.4 | 3.3 | 30.6* | 0.6 | 10.6
O=C(O)CCC(=O)Nc1ccc(C(=O)N2CCCCC2)cc1 | -10.2 | -2.9 | 6.4 | -0.9 | 32.6*
Cc1ccc(NCc2ccccc2O)cc1 | -16.4 | 0.7 | -17.5 | 0.5 | -6.4
C/C=C(\C)CN1CCN(c2cccc(C)c2C)CC1 | -28.1 | 1.2 | 85.0* | 0.7 | -22.9
COc1ccc(/C=C/C(=O)Nc2cccc(F)c2)cc1S(=O)(=O)N1CCOCC1 | -0.9 | 0.3 | 55.6* | 1.8 | 6.0
CCN(CC1CCCN(CCc2cccc(F)c2)C1)C(=O)c1ccoc1C (stereo unspecified) | -51.1 | -3.2 | nt | nt | nt
Cc1ccccc1C(=O)NNC(=S)NC(=O)c1ccccc1 | -24.0 | 1.3 | 17.5 | 51.2* | -9.2
Cc1ccc2nc(SCC(=O)NCC3CCCO3)c(C#N)cc2c1 (stereo unspecified) | 4.4 | -0.2 | 40.7* | -1.5 | -12.5
COC(=O)c1[nH]c2ccccc2c1NC(=O)C(C)N1CCOCC1 (stereo unspecified) | -0.5 | -3.4 | nt | nt | -0.5
Cc1c(-c2nc(-c3ccc4c(c3)OCO4)no2)nnn1-c1cccc(C(F)(F)F)c1 | nt | nt | nt | nt | -2.8
O=C(N/N=C/c1cccc(Br)c1)c1ccc(Br)cc1 | -14.3 | -0.9 | 49.9* | -1.9 | -20.1
Cc1cccc(N2CCN(C(=O)CNC(=O)C3CCCCC3)CC2)c1C | 14.2 | 2.5 | 0.9 | 0.6 | -3.8
COc1ccc(NCc2nnc3n2CCCCC3)c(OC)c1 | nt | nt | nt | nt | 0.8
